Assay in all cases: yeast three-hybrid, YBZ-1, SC-Leu-His + 0.5 mM 3-AT, 4 days
Holding throughout (details): tags: N-Gal4 AD-HA kept; label: inside an RPR1-promoter hybrid RNA with tandem MS2 sites; ssRNA

The target of experiment [1] is PUM1 PUF domain R8-LFQ (Homo sapiens, UniProt Q14671 828-1176, N1122L;Y1123F). The gist of the method:
(§1)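 Sequencing with Illumina followed PCR amplification of the repeat regions from transformants grown four days on SC-Leu (input) or SC-Leu-His + 0.5 mM 3-AT (selection). The transformants were strain YBZ-1 with a LexA–MS2 coat fusion and a HIS3 reporter, carrying Pumilio-1 PUF domain libraries and matching RNA elements. The interaction score is the log change in variant frequency from input to selection, computed in log2 with a pseudocount of 1 for absent variants.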

Experiment [2] deals with PUM1 PUF domain R7-KGQ (Homo sapiens, UniProt Q14671 828-1176, S1079K;N1080G;E1083Q). The gist of the method:
as §1

Experiment [3] addresses PUM1 PUF domain R7-RQN (Homo sapiens, UniProt Q14671 828-1176, S1079R;N1080Q;E1083N). In outline: as §1
Experiment [4] has as its target PUM1 PUF domain R3-GPD (Homo sapiens, UniProt Q14671 828-1176, C935G;R936P;Q939D). In outline: as §1
In experiment [5] the target is T1, PUM1 PUF domain R6-MHR (Homo sapiens, UniProt Q14671 828-1176, N1043M;Y1044H;Q1047R).
T1 sequence: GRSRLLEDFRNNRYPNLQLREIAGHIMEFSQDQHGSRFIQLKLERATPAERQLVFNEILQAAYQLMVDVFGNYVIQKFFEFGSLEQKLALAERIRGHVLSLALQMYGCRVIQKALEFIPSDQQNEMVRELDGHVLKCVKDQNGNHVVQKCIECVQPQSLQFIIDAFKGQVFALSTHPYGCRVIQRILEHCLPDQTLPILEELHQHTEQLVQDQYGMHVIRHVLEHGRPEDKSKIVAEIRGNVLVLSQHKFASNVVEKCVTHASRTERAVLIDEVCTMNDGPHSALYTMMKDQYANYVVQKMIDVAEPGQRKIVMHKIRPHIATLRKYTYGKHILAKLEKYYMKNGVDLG
In outline: as §1

Experiment [6] addresses PUM1 PUF domain R5-RFQ (Homo sapiens, UniProt Q14671 828-1176, C1007R;R1008F). The gist of the method:
as §1

The target in experiment [7] is PUM1 PUF domain R5-RHS (Homo sapiens, UniProt Q14671 828-1176, C1007R;R1008H;Q1011S). The gist of the method:
as §1

Experiment [8] addresses PUM1 PUF domain R3-VRA (Homo sapiens, UniProt Q14671 828-1176, C935V;Q939A). The gist of the method:
as §1

Experiment [9] has as its target PUM1 PUF domain R5-DHC (Homo sapiens, UniProt Q14671 828-1176, C1007D;R1008H;Q1011C). The gist of the method: as §1
Experiment [10] concerns the target PUM1 PUF domain R4-NRN (Homo sapiens, UniProt Q14671 828-1176, H972R;Q975N). In outline: as §1
Experiment [11] has as its target PUM1 PUF domain R4-CNV (Homo sapiens, UniProt Q14671 828-1176, N971C;H972N;Q975V). The gist of the method: as §1
The target of experiment [12] is PUM1 PUF domain R5-KFS (Homo sapiens, UniProt Q14671 828-1176, C1007K;R1008F;Q1011S). The gist of the method:
as §1

The target of experiment [13] is PUM1 PUF domain R5-GHS (Homo sapiens, UniProt Q14671 828-1176, C1007G;R1008H;Q1011S). In outline:
as §1

Experiment [14] deals with PUM1 PUF domain R5-WHV (Homo sapiens, UniProt Q14671 828-1176, C1007W;R1008H;Q1011V). The gist of the method: as §1
Experiment [15] has as its target T2, PUM1 PUF domain R6-TFS (Homo sapiens, UniProt Q14671 828-1176, N1043T;Y1044F;Q1047S).
T2 sequence: T1 sequence with M216T, H217F, R220S
In outline:
as §1

The target in experiment [16] is PUM1 PUF domain R5-DRT (Homo sapiens, UniProt Q14671 828-1176, C1007D;Q1011T). In outline: as §1
Experiment [17] deals with PUM1 PUF domain R3-SCR (Homo sapiens, UniProt Q14671 828-1176, C935S;R936C;Q939R). The gist of the method:
as §1

In experiment [18] the target is PUM1 PUF domain R3-MCR (Homo sapiens, UniProt Q14671 828-1176, C935M;R936C;Q939R). In outline: as §1
The target of experiment [19] is PUM1 PUF domain R3-LSE (Homo sapiens, UniProt Q14671 828-1176, C935L;R936S;Q939E). In outline: as §1
Sequence of PUM1 PUF domain R3-LSE (Q14671 828-1176 C935L/R936S/Q939E): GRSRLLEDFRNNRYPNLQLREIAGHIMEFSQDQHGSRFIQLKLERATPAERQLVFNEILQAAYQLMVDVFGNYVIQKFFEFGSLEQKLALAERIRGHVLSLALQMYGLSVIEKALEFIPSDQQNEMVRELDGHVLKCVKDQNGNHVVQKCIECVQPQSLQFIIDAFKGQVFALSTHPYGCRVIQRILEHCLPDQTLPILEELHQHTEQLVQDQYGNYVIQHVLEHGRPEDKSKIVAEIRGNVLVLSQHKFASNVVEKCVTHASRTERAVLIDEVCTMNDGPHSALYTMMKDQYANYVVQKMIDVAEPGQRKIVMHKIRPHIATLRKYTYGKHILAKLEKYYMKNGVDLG
The target of experiment [20] is PUM1 PUF domain R5-RWF (Homo sapiens, UniProt Q14671 828-1176, C1007R;R1008W;Q1011F). In outline: as §1
Sequence of PUM1 PUF domain R5-RWF (Q14671 828-1176 C1007R/R1008W/Q1011F): as the sequence (Q14671 828-1176 C935L/R936S/Q939E) above, with L108C, S109R, E112Q, C180R, R181W, Q184F counted along it

Residue numbers refer to the chain shown, from its start.

Sequence of PUM1 PUF domain R7-RQN (Q14671 828-1176 S1079R/N1080Q/E1083N): as the sequence (Q14671 828-1176 C935L/R936S/Q939E) above, with L108C, S109R, E112Q, S252R, N253Q, E256N counted along it
Sequence of PUM1 PUF domain R8-LFQ (Q14671 828-1176 N1122L/Y1123F): as the sequence (Q14671 828-1176 C935L/R936S/Q939E) above, with L108C, S109R, E112Q, N295L, Y296F counted along it
Sequence of PUM1 PUF domain R7-KGQ (Q14671 828-1176 S1079K/N1080G/E1083Q): as the sequence (Q14671 828-1176 C935L/R936S/Q939E) above, with L108C, S109R, E112Q, S252K, N253G, E256Q counted along it

Turning to “GGCUAGAACUAGUGGAUCCCCCGGCGCCCGGCGGCUCGAGCCCGGGUAAGCGUAAAUAGUCUGCAUGCCGCCGGGCGCCAUGCCUGCAGGUCGACUCUAGAAAACAUG”, in experiment [1], the binding signal was 2.86 log2 enrichment (interaction score).
With “GGCUAGAACUAGUGGAUCCCCCGGCGCCCGGCGGCUCGAGCCCGGGUAAGUUUAAAUAGUCUGCAUGCCGCCGGGCGCCAUGCCUGCAGGUCGACUCUAGAAAACAUG”, the binding signal in [2] was 5.56 log2 enrichment (interaction score); in experiment [3], 3.78 log2 enrichment (interaction score).
For the sequence “GGCUAGAACUAGUGGAUCCCCCGGCGCCCGGCGGCUCGAGCCCGGGUAAGUGUAAAUAGUCUGCAUGCCGCCGGGCGCCAUGCCUGCAGGUCGACUCUAGAAAACAUG”, the binding signal was 1.39 log2 enrichment (interaction score) in experiment [4]; 5.76 log2 enrichment (interaction score) in experiment [5]; 2.95 log2 enrichment (interaction score) in [6]; 4.26 log2 enrichment (interaction score) in experiment [7]; 3.97 log2 enrichment (interaction score) in experiment [8]; 2.98 log2 enrichment (interaction score) in [9]. Moreover, the binding signal in experiment [10] is 2.83 log2 enrichment (interaction score); in [11], 0.77 log2 enrichment (interaction score); in [12], 4.28 log2 enrichment (interaction score); in experiment [13], 3.25 log2 enrichment (interaction score); in experiment [14], 1.26 log2 enrichment (interaction score); in [15] it was 4.51 log2 enrichment (interaction score). The binding signal in [16] was 2.42 log2 enrichment (interaction score).
As to “GGCUAGAACUAGUGGAUCCCCCGGCGCCCGGCGGCUCGAGCCCGGGUAAGUGUAUAUAGUCUGCAUGCCGCCGGGCGCCAUGCCUGCAGGUCGACUCUAGAAAACAUG”, in [11], the binding signal is 3.21 log2 enrichment (interaction score).
As for “GGCUAGAACUAGUGGAUCCCCCGGCGCCCGGCGGCUCGAGCCCGGGUAAGUGUGAAUAGUCUGCAUGCCGCCGGGCGCCAUGCCUGCAGGUCGACUCUAGAAAACAUG”, the binding signal in [6] is 3.05 log2 enrichment (interaction score); in [7] it was 3.89 log2 enrichment (interaction score); in [16] it was 2.11 log2 enrichment (interaction score).
For “GGCUAGAACUAGUGGAUCCCCCGGCGCCCGGCGGCUCGAGCCCGGGUAAGUGUAAUUAGUCUGCAUGCCGCCGGGCGCCAUGCCUGCAGGUCGACUCUAGAAAACAUG”, the binding signal was 3.07 log2 enrichment (interaction score) in [4], 3.35 log2 enrichment (interaction score) in experiment [17] and 4.47 log2 enrichment (interaction score) in experiment [18].
Regarding “GGCUAGAACUAGUGGAUCCCCCGGCGCCCGGCGGCUCGAGCCCGGGUAAGUGUAAGUAGUCUGCAUGCCGCCGGGCGCCAUGCCUGCAGGUCGACUCUAGAAAACAUG”, the binding signal in experiment [8] is 1.39 log2 enrichment (interaction score); in experiment [17], 3.4 log2 enrichment (interaction score); in experiment [19] it was 2.76 log2 enrichment (interaction score).
In the case of “GGCUAGAACUAGUGGAUCCCCCGGCGCCCGGCGGCUCGAGCCCGGGUAAGUGUUAAUAGUCUGCAUGCCGCCGGGCGCCAUGCCUGCAGGUCGACUCUAGAAAACAUG”, the binding signal in experiment [7] is 5.74 log2 enrichment (interaction score); in experiment [12] it was 5.06 log2 enrichment (interaction score); in [20] it was 4.13 log2 enrichment (interaction score).
With “GGCUAGAACUAGUGGAUCCCCCGGCGCCCGGCGGCUCGAGCCCGGGUAAGUGUCAAUAGUCUGCAUGCCGCCGGGCGCCAUGCCUGCAGGUCGACUCUAGAAAACAUG”, the binding signal was 5.1 log2 enrichment (interaction score) in experiment [7], 5.16 log2 enrichment (interaction score) in experiment [12], 2.8 log2 enrichment (interaction score) in experiment [14] and 1.84 log2 enrichment (interaction score) in experiment [16].
Regarding “GGCUAGAACUAGUGGAUCCCCCGGCGCCCGGCGGCUCGAGCCCGGGUAAGUCUAAAUAGUCUGCAUGCCGCCGGGCGCCAUGCCUGCAGGUCGACUCUAGAAAACAUG”, the binding signal in [3] is 0.64 log2 enrichment (interaction score).
For the sequence “GGCUAGAACUAGUGGAUCCCCCGGCGCCCGGCGGCUCGAGCCCGGGUAAGUGUACAUAGUCUGCAUGCCGCCGGGCGCCAUGCCUGCAGGUCGACUCUAGAAAACAUG”, the binding signal in [11] is 2.79 log2 enrichment (interaction score).

Values taken from paper PMC8384837, “Expanding the binding specificity for RNA recognition by a PUF domain”.
